EBV LMP1 NFkB = reduces LMP1-driven NF-kappaB luciferase signal. LMP1-induced NF-kappaB luciferase reporter cells, luminescence. inhibition, % at 12.5 µM. 350,000 compounds, 0.69% hits; in the data active = inhibition above about 41%;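 also: 0% = neutral control wells and 100% = reference inhibitor control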
MITF TRPM1 inh = reduces MITF-dependent TRPM1 promoter luciferase signal. inhibition, % at 12.5 µM. SK-MEL-5 TRPM1 promoter luciferase, 24 h. 330,000 compounds, 0.83% hits. AID 488899;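 active = mean inhibition across replicates of 60% or more, whatever share of single replicates reaches that level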
LGR2 inh = blocks bursicon-induced cAMP signaling via Drosophila LGR2; HEK293 LGR2, CRE-luciferase, bursicon-stimulated, 4 h; AID 720647; 380,000 compounds, 0.35% hits; inhibition, % at 9.99 µM;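 active = drop in luminescence signal, shown as inhibition above about 50% in the replicate tests, limit read from the data, passing the limit was not always enough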;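 also: agonist challenge used bursicon conditioned medium at about half maximal strength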
PAX8 reporter = lowers PAX8-driven luciferase in RMG-I cells; RMG-I TPO-luciferase reporter, SteadyGlo, 24 h; inhibition, % at 12.6 µM; 360,000 compounds, 1.2% hits; AID 652154;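 active = mean replicate inhibition at least 60% with every replicate also reaching 60%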;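 also: luciferase light reporting Pax8 driven TPO promoter activity; plate controls were median of neutral control wells for no effect and mitoxantrone controls for full effect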
EWS-Fli inh = EWS/Fli transcriptional activity inhibition. A673 NR0B1-luciferase reporter, viability-normalised. inhibition, % at 12.6 µM. 350,000 compounds, 0.67% hits;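 active = mean inhibition of at least 50% after viability correction, with every replicate also passing that limit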;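 also: firefly luciferase signal divided by Alamar Blue viability fluorescence both relative to DMSO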
PGC1a acetyl inh = PGC1a acetylation modulation, inhibitor mode. U2OS PGC1a acetylation, AlphaScreen anti-acetyl-lysine; with virally co-expressed GCN5 acetyltransferase. inhibition, % at 15.6 µM. 350,000 compounds, 0.17% hits;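 active = every replicate shows inhibition of at least 40%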;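 also: 0% = neutral control wells and 100% = positive control wells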
* marks the source's active call; other numbers are inactive results; ? = inconclusive; . = not tested or not shown; ! = not confirmed by another sample. Rows were chosen to be rich in hits. Some 2.2% of all compounds tested hit in one or more screens of this group.

SMILES | EBV LMP1 NFkB | MITF TRPM1 inh | LGR2 inh | PAX8 reporter | EWS-Fli inh | PGC1a acetyl inh
O=C(Nc1cccc(S(=O)(=O)N2CCOCC2)c1)c1ccc(Cl)nc1 | 4 | 14 | -3 | 25 | -73 | -4
CS(=O)(=O)N(Cc1ccc(Cl)cc1)c1ccc(C(=O)N/N=C/c2cc3ccccc3nc2Cl)cc1 | 58* | -3 | 3 | . | . | -6
CCCC(=O)Nc1ccccc1NC(=O)c1ccc2c(c1)OCO2 | 78* | 3 | 4 | -4 | 18 | .
O=C(c1ccc(Cl)c([N+](=O)[O-])c1)N1CCN(c2ccccn2)CC1 | 6 | 4 | 8 | 17 | -15 | .
CSc1oc(-c2ccc(F)cc2)nc1S(=O)(=O)c1ccc(F)cc1 | 89* | -22 | 16 | -15 | 10 | 4
CCCC#Cc1ccc2c(c1)O[C@H](CN(C)C(=O)Nc1ccc(OC)cc1)[C@@H](C)CN([C@@H](C)CO)S2(=O)=O | . | . | 2 | . | 23 | -6
Cc1cc(C2=NNC(=NC3CCCCC3)SC2)c(C)n1-c1c(C)n(C)n(-c2ccccc2)c1=O | -10 | 0 | . | 8 | 8 | -4
COC(=O)c1c(NC(=O)c2nc3ccccc3s2)sc2c1CC(C)(C)NC2(C)C | -43 | 77* | 12 | -3 | -20 | 1
Cc1noc(C)c1NC(=O)N(C)C[C@H]1OCCCC[C@@H](C)Oc2ccc(NS(=O)(=O)c3ccc(Cl)cc3)cc2C(=O)N([C@H](C)CO)C[C@H]1C | . | . | -11 | 4 | 7 | -6
CCCCC/C=C\C/C=C\C/C=C\CCCCC(=O)O | 53* | -8 | . | 5 | 4 | -12
O=C(N[C@@H]1CC[C@H](CCNC(=O)c2ccccc2F)O[C@H]1CO)c1cnccn1 | . | . | -17 | -3 | 2 | 2
O=C(c1ccccc1)c1c2c(cc3sc4ccccc4[n+]13)-c1cccc3cccc-2c13 | -15 | 86* | 48 | 66* | . | -3
C[C@@H]1CN([C@H](C)CO)C(=O)c2cc(NC(=O)CCC(F)(F)F)ccc2O[C@H]1CN(C)Cc1ccc(C(=O)O)cc1 | . | . | -27 | 5 | 0 | 2
COCC(=O)Nc1ccc2c(c1)C(=O)N(C)[C@@H]1CC[C@@H](CC(=O)NCC3CC3)O[C@H]1CO2 | . | . | 8 | 6 | 1 | 3
CC(=O)c1ccc(-c2cnc3c(NC=O)cc(-c4ccccc4Oc4ccccc4)cn23)cc1 | . | . | -3 | 84* | 33 | .
C[C@H]1CN([C@@H](C)CO)C(=O)c2c(c3ccccc3n2C)-c2ccccc2CO[C@@H]1CN(C)Cc1ccc(-c2ccccc2)cc1 | . | . | 23 | 82* | 3 | .
O=C(O)C[C@@H]1C[C@@H]2c3cc(NC(=O)C4CCOCC4)ccc3O[C@@H]2[C@H](CO)O1 | . | . | 1 | -13 | . | -4
O=C(CC1CC1)N[C@H]1CC[C@H](CCNS(=O)(=O)c2ccc(Cl)cc2)O[C@H]1CO | . | . | -12 | 4 | -1 | 53*
C[C@H]1CN([C@@H](C)CO)C(=O)c2cccc(NC(=O)C3CCOCC3)c2O[C@H]1CN(C)C(=O)Nc1ccccc1 | . | . | -12 | 1 | 0 | 3
COc1cccc(/C=N/Nc2nc3ccccc3[nH]2)c1O | 83* | 22 | -41 | 9 | -56 | 14
CCN1[C@@H]2c3ccc(-c4ccccc4)c(=O)n3C[C@H]1[C@H](CO)[C@H]2C(=O)NCc1ccccc1 | . | . | 5 | . | -4 | .
CCN1CCc2c(sc(NC(=O)c3ccc(S(=O)(=O)N4CCCC4)cc3)c2C(=O)NC)C1 | -11 | 74* | -15 | 12 | 4 | .
C[C@H](CO)N1C[C@H](C)[C@H](CN(C)Cc2ccc(Cl)c(Cl)c2)OCCCC[C@H](C)Oc2ccc(NC(=O)Nc3ccccc3)cc2C1=O | . | . | 10 | 100* | -4 | 6
COc1ccc(NC(=O)Nc2ccc3c(c2)[C@@H]2C[C@H](CC(=O)N4CCOCC4)O[C@H](CO)[C@@H]2O3)cc1 | . | . | 14 | -6 | 6 | -7
C[C@@H]1CN([C@@H](C)CO)C(=O)c2cccc(NS(=O)(=O)c3ccc(Cl)cc3)c2O[C@@H]1CN(C)S(=O)(=O)c1ccc(Cl)cc1 | . | . | -2 | -29 | -5 | -12
SMILES | EBV LMP1 NFkB | MITF TRPM1 inh | LGR2 inh | PAX8 reporter | EWS-Fli inh | PGC1a acetyl inh
COc1ccc(CN(C)C[C@H]2OCCCC[C@@H](C)Oc3ccc(NS(=O)(=O)c4ccc(C)cc4)cc3C(=O)N([C@H](C)CO)C[C@H]2C)cc1 | . | . | 4 | -4 | 59* | 1
O=C(Nc1cccc(F)c1)N1CCCCN2[C@H](CO)[C@@H](c3ccc(-c4ccccc4F)cc3)[C@H]2C1 | . | . | -1 | 94* | 32 | 0
Clc1ccc2c(N/N=C/c3ccccc3Br)ccnc2c1 | -28 | 83* | 19 | 20 | 10 | .
CC(C)CC#Cc1ccc2c(c1)O[C@H](CN(C)S(=O)(=O)c1ccc(F)cc1)[C@H](C)CN([C@H](C)CO)S2(=O)=O | . | . | 16 | 99* | 25 | -8
C[C@H](CO)N1C[C@H](C)[C@@H](CN(C)Cc2ccc(Cl)c(Cl)c2)OCCCC[C@H](C)Oc2ccc(NC(=O)c3ccccc3)cc2C1=O | . | . | 16 | 28 | 22 | 13
Cc1ccsc1C(=O)Nc1cc(Cl)ccc1-n1cncn1 | -6 | 12 | -20 | 27 | 0 | 61*
Cc1sc(NC(=O)/C=C/c2ccc(C(C)C)cc2)c(C#N)c1C | -6 | 4 | . | . | . | 4
COc1ccc(S(=O)(=O)N(C)C[C@H]2Oc3c(NC(=O)Nc4ccccc4)cccc3C(=O)N([C@@H](C)CO)C[C@H]2C)cc1 | . | . | 13 | 23 | 21 | -1
COc1ccc(-c2nsc3c(N4CCCCC4)ncnc23)cc1 | 31 | 65* | . | 76* | . | 6
O=[N+]([O-])/C=C\c1ccc(N2CCOCC2)cc1 | ? | 74* | ? | -4 | 45 | 5
CN(C)c1ccc(-c2nc3cc(N)ccc3o2)cc1 | 37 | 7 | ? | 33 | 65* | 0
C[C@H]1CN([C@@H](C)CO)C(=O)c2cc(-c3ccncc3)cnc2O[C@@H]1CN(C)Cc1ccc(F)cc1 | . | . | -7 | . | -11 | 7
O=Cc1ccc(-c2cccs2)s1 | 76* | -9 | ? | -22 | 9 | 5
O=C1C(=C(I)I)c2ccccc2-c2ccccc21 | 12 | 99* | 103* | 128* | 58* | .

Bioassay records (PubChem)
